SMILES strings stand for the structures. Hit rate of the full screen: of about 65,000 compounds, about 45 (0.07%) were called active. Calls follow the shape of the full dose curve. A selection follows.
Potency is read from the fitted curve at half-maximal effect.

The test has as its system Schistosoma mansoni peroxiredoxin 2 (Prx2). Description: Schistosoma Mansoni Peroxiredoxins (Prx2). Conditions: S. mansoni Prx2 activity coupled to TGR/GSH (TGR is thioredoxin glutathione reductase), NADPH fluorescence loss, qHTS. In short, it runs like this:
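Prx2 activity was followed as the loss of NADPH fluorescence (ex 365/em 450 nm), read every 30 sec for 8 min after H2O2 start. The enzyme mix (50 nM Prx2, 25 nM TGR, GSH, NADPH; pH 7.4 phosphate buffer) was incubated with compound for 15 min at room temperature first.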
Consider `CN(C)C(=O)c1ccc(-c2cncnc2Nc2ccccc2)cc1`, for which the Potency is > 57 µM (inactive). The value for `NC(=O)c1ccc(OC[C@H](O)CN2CC=C(c3ccc(F)cc3)CC2)cc1` was > 57 µM (inactive); that for `COc1ccc2c(=O)cc(-c3ccccc3)oc2c1O` was > 57 µM (inactive); that for `NCCCNCCCCN(CCCN)/[N+]([O-])=N/O` was > 57 µM (inactive). As for `OCCN1CCN(CC/C=C2\c3ccccc3Sc3ccc(C(F)(F)F)cc32)CC1`, the Potency is > 57 µM (inactive).

In the case of `COCCn1c(=O)c(-c2cc(F)cc(F)c2)nc2cncnc21`, the Potency is > 11.4 µM (inactive). The value for `Cc1c(S(=O)(=O)O)ccc(N=Nc2c(O)c(C(=O)O)cc3ccccc23)c1Cl` was > 57 µM (inactive). Take `O=C(O)CS(=O)c1ccc2c3c(cccc13)C(=O)c1ccccc1-2` (stereo not given): the Potency is > 57 µM (inactive). For `CC(C)NC(=O)N1CC[C@@]2(CCCN(C(=O)c3cccn3C)C2)C1` the value was > 57 µM (inactive); for `COC(=O)N1CCC2(CCCN(c3ccncc3)C2)CC1`, > 57 µM (inactive); for `COCCNc1ncnc2ccc(-c3cccnc3)cc12`, > 57 µM (inactive).

On to `Cc1nc2cnc(N3CCN(C)CC3)nc2n(C[C@H]2CCCO2)c1=O`, for which the Potency was > 57 µM (inactive). For `COc1ccc2[nH]cc(CCNc3cc(-c4ccccc4CN(C)C)ncn3)c2c1` the value was > 57 µM (inactive); for `COc1ccc(CNc2ncncc2-c2ccccc2OC)c(OC)c1`, > 57 µM (inactive). For `COc1ccccc1-c1nc(N2CCN(C)CC2)c2ccccc2n1` the value was > 57 µM (inactive); for `C[C@]12CC[C@@H]3C(=CCc4cc(O)ccc43)[C@@H]1CCC2=O`, > 57 µM (inactive); for `CC(N)=NCc1cccc(CN)c1`, > 57 µM (inactive). The value for `CN=C(NC#N)NCCSCc1nc[nH]c1C` was > 57 µM (inactive). For the compound `ClC(Cl)(Cl)C(N1CCN(c2ccccc2)CC1)N1CCN(c2ccccc2)CC1`, the Potency was > 57 µM (inactive). For `COc1cccc(Cn2c(=O)cnc3cncnc32)c1` the value was > 57 µM (inactive); for `Cc1ccc(NC(=O)c2cccc(N(C)C)c2)cc1NC(=O)c1ccc(O)cc1`, > 57 µM (inactive). For `COc1ccc(Oc2ncc3nc(C)c(=O)n(-c4ccccc4)c3n2)cc1` the value was > 57 µM (inactive); for `CC1=CC(=O)C2=C(C)C[C@H](O)[C@@H]3[C@@H](OC(=O)[C@H]3C)[C@H]12`, > 57 µM (inactive).

In the case of `Cc1cnc(CNc2cc(-c3c(C)noc3C)ncn2)cn1`, the Potency is > 57 µM (inactive). Regarding `COCCn1c(=O)c(-c2cc(F)cc(F)c2)nc2cnc(N3CCNCC3)nc21`, the Potency was > 57 µM (inactive).

As to `CCCC(C(=O)OCCN(CC)CC)(c1ccccc1)c1ccccc1`, the Potency is > 57 µM (inactive). Regarding `O=c1cnc2cnc(Nc3ccccc3)nc2n1Cc1ccc(F)cc1`, the Potency is > 57 µM (inactive). For `O=C1C(c2ccccn2)=[N+]([O-])c2ccccc21` the value was > 57 µM (inactive). The value for `CN(Cc1ccco1)c1ncncc1-c1ccoc1` was > 57 µM (inactive); that for `C[C@H]1O[C@@H](CC(=O)O)Cc2c1c(O)c1c(O)cc(-c3cc(=O)c4c(=O)c5c(c(=O)c=4c3=O)C[C@H](CC(=O)O)O[C@@H]5C)c(O)c1c2O` was > 57 µM (inactive). The value for `NS(=O)(=O)c1cc(Cl)c(Cl)c(S(N)(=O)=O)c1` was > 57 µM (inactive); that for `CCC(C)(C)N=C(NC#N)Nc1cccnc1` was > 57 µM (inactive).

Regarding `COc1ccc(CNc2ncncc2-c2ccccc2C)c(OC)c1`, the Potency is > 57 µM (inactive).

In the case of `Cn1cc(-c2nc3cnc(N4CCNCC4)nc3n(CCc3ccccc3)c2=O)c2ccccc21`, the Potency is > 57 µM (inactive). Take `CN(C)c1ccc(-c2nc(NCCN3CCOCC3)c3ccccc3n2)cc1`: the Potency was > 57 µM (inactive).

The record behind these values is PubChem BioAssay AID448 (National Center for Advancing Translational Sciences (NCATS), 2006).
